# High-throughput results (PubChem)
# Shiga toxin inh = inhibitors of Shiga toxin in Vero cells. Vero cells, Shiga toxin protein synthesis inhibition reporter. inhibition, % at 38.7 µM. actives 9.2% (n = 290,000); in the data active = inhibition mostly above about 28%, no sharp cut-off; inactive = mostly below about 43%; also: 0% is about no effect
# FBPA Giardia inh = blocks Giardia fructose-bisphosphate aldolase activity. A8B2U2. purified Giardia FBPA. Potency, µM (top dose mostly 59.6 µM), for the others: top-dose activity, negative = inhibition, most hits filed as inhibitors. actives 0.71% (n = 290,000). AID 2451; also: potency is read from the fitted curve at half-maximal effect; % is scaled to controls: 0 for no effect and ±100 for the full control effect; nearly all actives have a fitted effect of over 55% in size
#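 Giardia FBPA (40 nM reagent) was preincubated 10 min at RT with compound (up to 57.5 uM final), then substrate plus GAPDH/TPI/NAD/arsenate coupling system with diaphorase/resazurin was added; resorufin fluorescence (525/598 nm) was read after 20 min.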
# NS1 function inh = blocks influenza NS1 protein function; Potency, µM (top dose mostly 46.1 µM), inactives show at the top dose activity, positive = more growth; actives 0.4% (n = 270,000); calls by dose curve; also: potency is read from the fitted curve at half-maximal effect; actives are rising curves; nearly all actives have a fitted effect of over 50% in size
#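 OD600 was taken as the measure of yeast growth restored by compound in an NS1-expressing S. cerevisiae strain. Cells had been washed out of glucose medium and diluted 1:100 into galactose -URA medium, pH 6.0.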
# Cycloheximide cs = affects cycloheximide protein synthesis inhibition readout, counter-screen | cell reporter, cycloheximide protein synthesis inhibition counterscreen | max response, % | actives 12% (n = 300,000) | AID 2314; in the data active = max response mostly above about 13%, no sharp cut-off; inactive = mostly below about 14%; also: read at 38.3 µM for the half of the compounds with a filed dose; 0% is about no effect
# LmPK inh = LmPK (Leishmania mexicana) enzyme inhibition. Q27686. purified LmPK, Kinase-Glo ATP luminescence, 1 h. AID 1721. actives 0.37% (n = 290,000). Potency, µM (highest dose often 57.5 µM), inactives show top-dose activity change, negative = inhibition, hits mostly inhibitors; also: potency is read from the fitted curve at half-maximal effect; % is scaled to controls: 0 for no effect and ±100 for the full control effect
# Target sequence (Q27686 whole entry, looked up): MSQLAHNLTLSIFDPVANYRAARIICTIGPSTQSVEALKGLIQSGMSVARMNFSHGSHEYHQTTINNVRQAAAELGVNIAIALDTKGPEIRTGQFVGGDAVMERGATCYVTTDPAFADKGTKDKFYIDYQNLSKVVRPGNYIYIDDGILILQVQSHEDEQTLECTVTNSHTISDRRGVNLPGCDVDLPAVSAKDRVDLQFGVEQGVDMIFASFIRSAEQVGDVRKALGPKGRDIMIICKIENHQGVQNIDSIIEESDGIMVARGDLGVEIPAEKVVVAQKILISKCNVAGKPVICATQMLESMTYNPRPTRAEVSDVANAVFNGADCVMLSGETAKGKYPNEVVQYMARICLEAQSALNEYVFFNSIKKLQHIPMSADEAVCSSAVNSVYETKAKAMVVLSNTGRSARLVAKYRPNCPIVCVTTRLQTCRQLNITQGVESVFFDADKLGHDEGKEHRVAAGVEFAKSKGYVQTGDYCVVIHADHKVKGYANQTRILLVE
#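 Purified LmPK (0.1 nM) converted ADP (0.1 mM) to ATP with PEP (0.5 mM) in imidazole buffer pH 7.2 with KCl and MgCl2, 1 h at room temperature. ATP was read by Kinase-Glo luminescence; data normalized to uninhibited and no-enzyme controls.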
# * hit, by the source's call; ? = inconclusive; · = no result shown; + = active, no number; ! = not confirmed by another sample; [ ] = another dose, or the depositor's remark. Hits are enriched below; roughly 14% of the tested compounds scored in any of these assays. Unless noted, calls follow the shape of the dose curve; as a rule, active = well fitted curve in the direction sought with a large enough effect; inconclusive = small, poorly fitted or top-dose-only effect, or another doubt; inactive = no such curve, though single readings can be large; an effect the other way counts as inactive or inconclusive.
SMILES,Shiga toxin inh,FBPA Giardia inh,NS1 function inh,Cycloheximide cs,LmPK inh
O=C(NCCCNC(=O)c1ccco1)c1ccc(Cl)cc1,85.5*,13.7%,3.5%,31.5*,-1.0%
Cc1ccc(C2C(C(=O)c3cc4ccccc4o3)=C(O)C(=O)N2c2cc(C)on2)cc1 (stereo unspecified),-1.1,·,9.6%,2.1,11.7%
O=C(Cn1nc(C(=O)O)c2ccccc2c1=O)c1c[nH]c2ccccc12,34.7*,0.1%,0.9%,9.4*,-2.2%
O=S(=O)(N/N=C/c1ccccc1OCc1ccc(Cl)cc1)c1ccccc1,+,-9.2%,-5.5%,23.0*,3.3%
CCC(=O)O[C@H](CC(=O)O)C[N+](C)(C)C,·,0.3%,·,·,·
O=C(NC(=S)Nc1ccc2[nH]ncc2c1)c1ccccc1,88.4*,-28.5%,-68.4%,35.1*,-1.2%
Cc1nc(C(C)NC(=O)c2cc(COc3ccc(F)c(F)c3)on2)cs1 (stereo unspecified),9.3,·,-11.7%,17.5*,0.5%
O=C(COC(=O)C1CC2C=CC1C2)Nc1ccccc1F (stereo unspecified),71.9*,2.9%,-4.1%,38.3*,-12.9%
CC(C)(C)Nc1oc(-c2ccccc2)nc1-c1ccccc1,·,-0.4%,·,·,·
Cc1nc2cnc(OCc3ccccc3)nc2n(C)c1=O,·,6.1%,·,·,·
CCn1cc(C(=O)NCCc2ccccc2)c(=O)c2cc(F)c(N3CCN(C)CC3)cc21,11.4,2.7%,3.0%,13.4*,-3.8%
CCCCN=C(C)c1c(O)c2ccccc2oc1=O,64.6,5.1%,-229.1%,32.0*,-2.4%
COCCNC(=O)C1Cc2c(ccc3ccccc23)O1 (stereo unspecified),36.6,-1.4%,-4.4%,14.6*,0.6%
N[C@H](C(=O)O)[C@H](N)C(=O)O,·,·,-1.4%,·,·
CC(C)CC(CSc1ccc(Br)cc1)N1CCN(CCc2ccccc2)CCC1=O (stereo unspecified),49.2*,1.5%,·,28.7*,·
COc1ccc(/C=N/n2c(C)nnc2C)c(OC)c1OC,68.2*,-0.6%,6.9%,5.9,-1.7%
O=C(Nc1ccc(-c2nc3ccccc3o2)cc1)c1ccc(N2CCOCC2)c([N+](=O)[O-])c1,24.2,-0.7%,-1.2%,8.5*,-1.8%
Cc1cccc(C)c1OCC(=O)Nc1ccc(NC(=O)c2ccco2)cc1,-1.3,1.4%,-5.1%,9.2,4.2%
O=C(/C=C/c1ccc[nH]1)c1ccc(F)cc1,72.1*,-10.1%,9.5%,31.9*,-23.7%
CC(C)C[C@@H](CC(=O)N[C@@H](CCC(=O)O)CC(=O)O)NC(=O)[C@@H]1CNCC[C@H]1NC(=O)C[C@@H](NC(=O)C[C@H](CO)NC(=O)[C@@H]1CCCC[C@H]1N)C(C)C,·,-22.1%,·,·,·
Cc1ccc(NC(=S)N/C(=N/S(=O)(=O)c2ccccc2)c2ccccc2)cc1,90.2*,?,-8.2%,49.4*,1.8%
COc1ccc(CCN2CC(C(=O)NC3CCOCC3)CCC2=O)cc1 (stereo unspecified),-12.1,7.4%,3.1%,-1.8,1.9%
CC(C(=O)N1CCc2ccccc21)N1CCN(c2cccc(C(F)(F)F)c2)CC1 (stereo unspecified),-2.6,-4.6%,-27.2%,-2.0,-7.0%
O=C(Nc1nc2c(F)cc(F)cc2s1)c1ccco1,38.2*,-4.4%,-88.0%,36.6*,-9.7%
C/C(=N/Oc1nc(C)cc(C)n1)c1ccc(F)cc1,41.0,-12.7%,-32.5%,20.8*,-0.4%
SMILES,Shiga toxin inh,FBPA Giardia inh,NS1 function inh,Cycloheximide cs,LmPK inh
Cc1c(C(=O)OCC(=O)N(C)c2ccccc2)cccc1[N+](=O)[O-],-5.2,2.0%,·,-3.0,0.5%
CC(NC(=O)/C=C/c1ccco1)c1nc2ccccc2n1Cc1c(Cl)cccc1Cl (stereo unspecified),44.0*,1.7%,6.6%,21.6*,1.6%
CS(=O)(=O)c1ccc2c(c1)sc1nc(=O)c(/C=C3/C=CC(=O)C(O)=C3)c(N)n12,41.1*,?,6.8%,19.6*,-4.9%
CC(C)C[C@H](NC(=O)OC(C)(C)C)C(=O)N[C@@H](CO)[C@H](O)[C@@H]1C[C@@H]1C(=O)N1CCCC1,4.0,-1.5%,15.0%,-1.9,4.8%
Cc1ccc(-c2nnc(-c3ccc4c(c3)OCO4)o2)cc1,101.1*,-3.6%,-7.0%,45.6*,-4.9%
CCOc1cc(C(=O)NCCc2ccc(S(N)(=O)=O)cc2)cc(OCC)c1OCC,13.0,8.3%,3.0%,-4.0,-1.1%
CCn1cc(Cl)c(C(=O)Nc2ccc(OC)c(OC)c2)n1,54.9*,15.9%,·,21.1*,8.4%
C[C@@H]1NC(=O)C/C=C\[C@@H](C)[C@@H]2C=C[C@H](O)[C@@H](COC(=O)[C@H](C)NC(=O)C/C=C\[C@@H](C)[C@@H]3C=C[C@H](O)[C@@H](COC1=O)O3)O2,·,-0.6%[12.9 µM],·,·,·
CC1(C)CC(=O)C2=C(C1)c1c(ccc3ccccc13)NC2c1ccc(C(=O)O)cc1 (stereo unspecified),22.4,-4.5%,-5.8%,14.3,2.7%
NC(=O)C1CCN(c2nc(C3CC3)nc3c2nnn3Cc2ccccc2Cl)CC1,-15.6,-4.9%,-9.1%,10.3,-0.6%
Cc1cccn2c(=O)c3cc(C(=O)NCc4ccco4)c(=N)n(CCc4ccccc4)c3nc12,46.2*,-2.2%,-1.1%,17.1*,2.7%
S=C(c1ccc(-c2ccc(Cl)c(Cl)c2)o1)N1CCOCC1,95.6*,-12.9%,-5.2%,62.3*,?
COc1cccc(C(=O)/C=C/Nc2ccc(S(=O)(=O)Nc3ncccn3)cc2)c1,103.0*,6.9%,2.6%,42.8*,1.4%
CCC(C)(C)NC(=O)/C=C/c1cccs1,12.1,3.6%,4.3%,11.0*,-2.8%
Cc1ccc(/C=C/c2nnc(-c3cccc(C)c3)o2)cc1,-2.3,-0.6%,-9.3%,18.0,-1.4%
Oc1ccc(/C=N/Nc2nccnc2Cl)cc1,74.7,-19.0%,-0.6%,20.9*,5.01µM*
COC(=O)[C@@H]1C[C@H]1[C@@H](NC(C)=O)c1ccccc1,·,-1.5%,·,·,·
CC(Sc1nc2ccccc2c(=O)n1CCc1ccc(S(N)(=O)=O)cc1)C(=O)NC(N)=O (stereo unspecified),2.0,-14.8%,12.8%,-8.6,-1.3%
CC(=O)OCc1cc(-c2nc3ccccc3[nH]c2=O)nn1-c1ccc(Cl)cc1,-3.2,0.7%,-3.1%,-6.0,0.8%
CC1CCc2c(sc(NC(=O)c3ccc(Cn4cc([N+](=O)[O-])cn4)o3)c2C#N)C1 (stereo unspecified),-17.2,16.0%,5.1%,1.9,2.9%
Fc1ccc(NC(=S)Nc2ccc(F)c(Cl)c2)cc1Cl,9.7,-10.3%,-189.8%,2.8,2.8%
O=C(Nc1ccc(Br)c(C(F)(F)F)c1)c1ccccc1,20.7,-8.8%,-51.8%,45.8*,3.3%
CCOC(=O)c1cn2nc(Oc3ccccc3)ccc2n1,92.7*,3.0%,-8.2%,71.5*,0.6%
Cc1c(C)c2c(OCC(=O)N[C@@H](CC(C)C)C(=O)O)cc3c(c2oc1=O)CCC(C)(C)O3,-4.8,2.6%,4.4%,-2.5,-1.4%
COc1ccc(C(=O)C2CCCN(Cc3ccccn3)C2)c(OC)c1 (stereo unspecified),-16.5,3.0%,-0.3%,3.4,-0.6%
CNC(=O)c1c(NC(=O)c2nc3ccccc3s2)sc2c1CCC2,94.4*,-6.2%,2.9%,26.4*,-0.7%
COc1ccc(NC(=O)NC2CCCc3ccccc32)cc1 (stereo unspecified),18.7,-2.5%,5.1%,15.8*,3.5%
COc1ccc(NC(=O)c2cc(C(C)C)on2)cc1OC,44.7*,-0.2%,-39.3%,43.6*,1.7%
N.N.O=C(O)C1(C(=O)O)CCC1.[Pt],·,17.7µM*!,2.1%,·,·
Cc1cc(O)c(C)c(O)c1/C=N/NC(=O)c1cccnc1,-3.9,-24.5%,3.2%,0.7,-8.1%
